Compounds without any hit were thinned out: in the full panel of roughly 83,000, 20% have a hit.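 Results are percent growth after 48 hours of single-concentration exposure. 100 means growth as in untreated cells, lower positive values show inhibition; negative values down to -100 show cell death.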 Activity calls are given as the source filed them. The calls were made as follows: active = growth percent below 10; inactive = the rest.
Legend:
Assay in all cases: NCI-60 one-dose screen, 48 h (100 = growth as untreated, 0 = no growth, -100 = all killed)
Conditions in all cases: 10 µM unless noted
SK-MEL-2 melanoma = system: SK-MEL-2 melanoma
EKVX NSCLC = system: EKVX NSCLC
SN12C renal = system: SN12C renal
UO-31 renal = system: UO-31 renal
TK-10 renal = system: TK-10 renal
ACHN renal = system: ACHN renal
CAKI-1 renal = system: CAKI-1 renal
A498 renal = system: A498 renal
CCRF-CEM leukemia = system: CCRF-CEM leukemia
MOLT-4 leukemia = system: MOLT-4 leukemia

Measured: growth

Nc1n[nH]c2cc(F)c([C@@H]3Nc4c(F)cc5[nH]ncc5c4[C@H]4C5CCC(C5)[C@@H]34)cc12 (stereo not given in full)
inactive: SK-MEL-2 melanoma 43.5% | EKVX NSCLC 63.2% | SN12C renal 17.3% | UO-31 renal 36.5% | TK-10 renal 76.3% | ACHN renal 24.4% | CCRF-CEM leukemia 17.8% | MOLT-4 leukemia 14.8%
active: CAKI-1 renal 6.94% | A498 renal -38.9%

CSc1n(Cc2ccc3ccccc3c2)c(C)c[n+]1Cc1ccc2ccccc2c1
inactive: EKVX NSCLC 24.9% | UO-31 renal 72.4% | ACHN renal 48%
active: SK-MEL-2 melanoma -25.7% | SN12C renal -2.22% | TK-10 renal -9.72% | CAKI-1 renal -22.8% | A498 renal -32.3% | CCRF-CEM leukemia 1.28% | MOLT-4 leukemia 2.39%

CC1=NOC(=O)/C1=C\c1ccc(O)cc1
inactive: SK-MEL-2 melanoma 113% | EKVX NSCLC 104% | SN12C renal 101% | UO-31 renal 85.7% | TK-10 renal 102% | ACHN renal 101% | CAKI-1 renal 95.4% | A498 renal 86.7% | CCRF-CEM leukemia 94.1% | MOLT-4 leukemia 102%

O=C(CCc1nnc(CN(c2ccccc2)c2ccccc2)o1)c1nc2ccccc2[nH]1
inactive: SK-MEL-2 melanoma 88.7% | EKVX NSCLC 63.4% | SN12C renal 86.9% | UO-31 renal 61.3% | TK-10 renal 117% | ACHN renal 108% | CAKI-1 renal 84.1% | A498 renal 80.5% | CCRF-CEM leukemia 77.6% | MOLT-4 leukemia 55.7%

COc1ccc(-c2cc(-c3cc(OC)c(OC)c(OC)c3)c(C#N)c(N3CCOCC3)n2)cc1O
inactive: SK-MEL-2 melanoma 68.2% | EKVX NSCLC 59.8% | SN12C renal 60.1% | UO-31 renal 56.8% | TK-10 renal 73.3% | ACHN renal 66.7% | CAKI-1 renal 51.5% | A498 renal 74.8% | CCRF-CEM leukemia 42.8% | MOLT-4 leukemia 55.4%

COc1cc(/C=N/Nc2ncc(-c3cc4cc5c(cc4o3)OCO5)s2)cc(OC)c1OC
inactive: SK-MEL-2 melanoma 79.7% | EKVX NSCLC 71.4% | SN12C renal 71.2% | UO-31 renal 66.8% | TK-10 renal 101% | ACHN renal 74.3% | CAKI-1 renal 64.2% | A498 renal 75.6% | CCRF-CEM leukemia 26% | MOLT-4 leukemia 18.6%

COc1cc(C2CC(c3ccc(Nc4ccnc5cc(Cl)ccc45)cc3)=NN2C=O)cc(OC)c1OC (stereo not given)
inactive: SK-MEL-2 melanoma 97.4% | EKVX NSCLC 76.7% | SN12C renal 86.7% | UO-31 renal 61.9% | TK-10 renal 92.8% | ACHN renal 87.5% | CAKI-1 renal 86.7% | A498 renal 93.2% | CCRF-CEM leukemia 58% | MOLT-4 leukemia 43.1%

COc1ccc(-c2nc3sccn3c2-c2cc(-c3cc(OC)c(OC)c(OC)c3)on2)cc1
inactive: SK-MEL-2 melanoma 142% | EKVX NSCLC 98.9% | SN12C renal 105% | TK-10 renal 162% | ACHN renal 98.7% | CAKI-1 renal 127% | A498 renal 74.4% | CCRF-CEM leukemia 34.6% | MOLT-4 leukemia 40.3%
active: UO-31 renal -60.9%

CCCc1cc2c(=O)c(C(=O)OC)c[nH]c2cc1N(CC)CC
inactive: SK-MEL-2 melanoma 93.9% | EKVX NSCLC 106% | SN12C renal 94.7% | UO-31 renal 82.6% | TK-10 renal 101% | ACHN renal 92.7% | CAKI-1 renal 94.9% | A498 renal 107% | CCRF-CEM leukemia 88.2% | MOLT-4 leukemia 98.2%

Cc1ccc(/C=C2\C(=O)N(C)c3ccc(S(=O)(=O)Nc4ccc(C(C)(C)C)cc4)cc32)s1
inactive: SK-MEL-2 melanoma 90.3% | EKVX NSCLC 54.3% | SN12C renal 36.7% | UO-31 renal 56.9% | TK-10 renal 70.2% | ACHN renal 59.8% | CAKI-1 renal 55.2% | A498 renal 75.9% | CCRF-CEM leukemia 65.6% | MOLT-4 leukemia 78.2%

O=C(c1ccccc1)c1c(/C=C/c2ccccc2)nc2ccccc2c1/C=C/c1ccc(Br)cc1
inactive: SK-MEL-2 melanoma 110% | EKVX NSCLC 102% | SN12C renal 92.7% | UO-31 renal 68.2% | TK-10 renal 107% | ACHN renal 97% | CAKI-1 renal 80.9% | A498 renal 79.9% | CCRF-CEM leukemia 97% | MOLT-4 leukemia 94.6%

Cc1ccc(Nc2ccc(Nc3ccc(C)cc3)c3c2C(=O)c2cccc(O)c2C3=O)cc1
inactive: SK-MEL-2 melanoma 65.5% | EKVX NSCLC 91.6% | SN12C renal 98% | UO-31 renal 64.7% | TK-10 renal 137% | ACHN renal 91% | CAKI-1 renal 104% | A498 renal 116% | CCRF-CEM leukemia 93.2% | MOLT-4 leukemia 104%

COc1cc(/C=N/NC(=O)Cn2c(C(C)C)nc3ccccc32)ccc1O
inactive: SK-MEL-2 melanoma 105% | EKVX NSCLC 103% | SN12C renal 94.7% | UO-31 renal 84.5% | TK-10 renal 106% | ACHN renal 99.6% | CAKI-1 renal 91.8% | A498 renal 81.9% | CCRF-CEM leukemia 94.5% | MOLT-4 leukemia 93.6%

O=C(CSc1nnc(-c2ccc(NC(=O)c3cccnc3)cc2)o1)Nc1cccc(Br)c1
inactive: SK-MEL-2 melanoma 96.5% | EKVX NSCLC 88.3% | SN12C renal 51.1% | UO-31 renal 95.9% | TK-10 renal 121% | ACHN renal 99.2% | CAKI-1 renal 82.6% | A498 renal 96.2% | CCRF-CEM leukemia 72.2% | MOLT-4 leukemia 84.5%

CCOc1ccccc1-n1c(CN2CCN(C(=O)COc3ccc(CNCCCCCCN4C5CCCC4CC(OC(=O)Nc4cc(C)ccc4OC)C5)cc3)CC2)nc2ccccc2c1=O (stereo not given)
active: SK-MEL-2 melanoma -90.9% | EKVX NSCLC -92.1% | SN12C renal -91% | UO-31 renal -98.5% | TK-10 renal -86.3% | ACHN renal -100% | CAKI-1 renal -100% | A498 renal -93.4% | CCRF-CEM leukemia -64.9% | MOLT-4 leukemia -68%

COc1ccc(-c2nc(SCCC(C)C)nc(N/N=C\c3ccccc3O)c2C#N)cc1
inactive: SK-MEL-2 melanoma 103% | EKVX NSCLC 101% | SN12C renal 81.2% | UO-31 renal 86.7% | TK-10 renal 101% | ACHN renal 73.5% | CAKI-1 renal 73.9% | A498 renal 95.8% | CCRF-CEM leukemia 66.3% | MOLT-4 leukemia 90.2%

Cc1cc(O)c(C2=NN(c3ccc(S(N)(=O)=O)cc3)C(c3ccccc3Cl)C2)cc1Cl (stereo not given)
inactive: SK-MEL-2 melanoma 25.2% | SN12C renal 18.8% | UO-31 renal 16.5% | TK-10 renal 60.6% | ACHN renal 15.7% | A498 renal 45.9%
active: EKVX NSCLC -1.91% | CAKI-1 renal -3.01% | CCRF-CEM leukemia 9.09% | MOLT-4 leukemia -31.6%

CCOC(=O)c1ccc(N2NC(=O)/C(=C/c3ccc([N+](=O)[O-])o3)C2=O)cc1
inactive: SK-MEL-2 melanoma 31.8% | EKVX NSCLC 111% | SN12C renal 119% | UO-31 renal 100% | TK-10 renal 106% | ACHN renal 104% | CAKI-1 renal 108% | A498 renal 109% | CCRF-CEM leukemia 89.3% | MOLT-4 leukemia 105%

N#C/C(=C\c1ccc(-c2ccccc2F)o1)c1nc(-c2ccco2)cs1
inactive: SK-MEL-2 melanoma 96.5% | EKVX NSCLC 67% | SN12C renal 96.7% | UO-31 renal 68.8% | TK-10 renal 65.2% | ACHN renal 90.4% | CAKI-1 renal 56.8% | A498 renal 66.9% | CCRF-CEM leukemia 95% | MOLT-4 leukemia 91.9%

COc1ccc2c(c1)C(=O)/C(=C/c1cccc(OCC(=O)Nc3nc(C)c(C)s3)c1)O2
active: EKVX NSCLC -45.3% | SN12C renal 3.1% | UO-31 renal -79.1% | TK-10 renal -14.3% | ACHN renal -56.5% | CAKI-1 renal -81.5% | CCRF-CEM leukemia -69.6% | MOLT-4 leukemia -65.4%
inactive: SK-MEL-2 melanoma 59.9% | A498 renal 97.2%

COc1ccc(/C=N/C2=C(C#N)C(c3ccc(OC)cc3)c3ccc4ccccc4c3O2)cc1 (stereo not given)
inactive: SK-MEL-2 melanoma 84.4% | EKVX NSCLC 85.1% | SN12C renal 76.5% | UO-31 renal 53.7% | TK-10 renal 87.1% | ACHN renal 81.4% | CAKI-1 renal 37.3% | A498 renal 26.6% | CCRF-CEM leukemia 77.4% | MOLT-4 leukemia 60.2%

c1ccc2cc3nc4cc5ccccc5cc4nc3cc2c1
inactive: SK-MEL-2 melanoma 104% | EKVX NSCLC 100% | SN12C renal 88.6% | UO-31 renal 89% | TK-10 renal 108% | ACHN renal 97.4% | CAKI-1 renal 113% | A498 renal 107% | MOLT-4 leukemia 109%
active: CCRF-CEM leukemia -24.9%

Cc1ccc(S(=O)(=O)N/N=C\c2cc(Cl)ccc2O)cc1
inactive: SK-MEL-2 melanoma 99.7% | EKVX NSCLC 113% | SN12C renal 101% | UO-31 renal 83.7% | TK-10 renal 88.4% | ACHN renal 75.4% | CAKI-1 renal 73.9% | A498 renal 86.7% | CCRF-CEM leukemia 74% | MOLT-4 leukemia 98.1%

CCCCC1CCCCN1C(=O)OCC (stereo not given)
inactive: SK-MEL-2 melanoma 101% | EKVX NSCLC 122% | SN12C renal 103% | UO-31 renal 88.7% | TK-10 renal 92.7% | ACHN renal 103% | CAKI-1 renal 101% | A498 renal 102% | CCRF-CEM leukemia 108% | MOLT-4 leukemia 115%

Cn1c(I)c(C#C[Si](C)(C)C)c(=O)n(C(=O)c2ccccc2)c1=O
active: UO-31 renal -78.4% | CCRF-CEM leukemia -57.5% | MOLT-4 leukemia -69.9%
inactive: SK-MEL-2 melanoma 81% | EKVX NSCLC 91.2% | SN12C renal 51% | TK-10 renal 43.6% | ACHN renal 11.5% | CAKI-1 renal 40.9% | A498 renal 105%

N#Cc1c2c(nn(-c3ccccc3)c1=O)C(O)=C([N+](=O)[O-])C(c1ccccc1)C2 (stereo not given)
inactive: SK-MEL-2 melanoma 89% | EKVX NSCLC 83.8% | SN12C renal 89.7% | UO-31 renal 64% | TK-10 renal 99.1% | ACHN renal 74.3% | CAKI-1 renal 81.9% | A498 renal 90.7% | CCRF-CEM leukemia 58% | MOLT-4 leukemia 67.5%

CCN(CCNc1ccc(C)c2sc3ccccc3c(=O)c12)CC(C)(C)O
inactive: SK-MEL-2 melanoma 77.3% | EKVX NSCLC 101% | SN12C renal 101% | UO-31 renal 70.2% | TK-10 renal 89.7% | ACHN renal 79.7% | CAKI-1 renal 79% | A498 renal 81% | CCRF-CEM leukemia 39.9% | MOLT-4 leukemia 40%

From PubChem BioAssay (NCI)
